Measured values as given in PubChem BioAssay (NCI).
The panel holds about 79,000 compounds, 15% with a hit somewhere; the sample as a whole holds those more often. Values without a mark were called inactive. Active and inactive are the calls of the source. No stated cut-off is given here; in the data, active means growth inhibition above about 70%; inactive means the rest.

What was measured:
[1] = NCI Yeast Anticancer Drug Screen. Data for the rad52 strain (AID 147);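 further: 0% = growth of vehicle-treated control cultures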; conditions: S. cerevisiae rad52 mutant growth inhibition, hits give high values
In short: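 The repair-mutant yeast strain was incubated with compounds, then growth was read and inhibition derived relative to vehicle.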

[2] = NCI Yeast Anticancer Drug Screen. Data for the wt1 strain (AID 149);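 further: 0% = growth of vehicle-treated wt1 cultures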; conditions: S. cerevisiae wt1 strain (SPY 50644) growth inhibition, hits give high values
In short: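 Readout: yeast growth inhibition, normalised to vehicle controls, in the wt1 strain exposed to test compounds.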

[3] = NCI Yeast Anticancer Drug Screen. Data for the rad50EPP+ strain (AID 151);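 further: 0% = growth of vehicle-treated control cultures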; conditions: S. cerevisiae rad50 mutant strain, hits give high values
In short: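 Vehicle-normalised growth inhibition; rad50EPP+ yeast strain, altered in DNA damage repair, compound-treated.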

[4] = NCI Yeast Anticancer Drug Screen. Data for the mgt1 strain (AID 153); conditions: S. cerevisiae mgt1 mutant growth inhibition, hits give high values
In short: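 Vehicle-normalized growth inhibition is determined in mgt1 yeast, a strain selected for a defined alteration in DNA repair or cell cycle control.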

[5] = NCI Yeast Anticancer Drug Screen. Data for the rad50 strain (AID 155);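 further: 0% = growth of vehicle-only cultures of the same strain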; conditions: S. cerevisiae rad50 strain growth inhibition, hits give high values
In short: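 Compounds were tested on a yeast strain with an engineered DNA damage repair alteration; the reported value is growth inhibition normalised to vehicle treatment.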

[6] = NCI Yeast Anticancer Drug Screen. Data for the mec2-1 strain (AID 157); conditions: S. cerevisiae mec2-1 strain, hits give high values
In short: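 Mutant yeast (mec2-1) grown with compound; growth inhibition relative to vehicle control reported.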

[7] = NCI Yeast Anticancer Drug Screen. Data for the rad14 strain (AID 159);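 further: 0% = growth of vehicle-treated control cultures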; conditions: S. cerevisiae rad14 strain growth inhibition, hits give high values
In short: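 Compound-treated yeast with a defined DNA-repair lesion; growth inhibition normalised to vehicle-treated cultures.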

[8] = NCI Yeast Anticancer Drug Screen. Data for the sgs1 mgt1 strain (AID 161);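 further: 0% = growth of cultures given vehicle only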; conditions: S. cerevisiae sgs1 mgt1 strain, hits give high values
In short: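 Compounds are added to genetically altered yeast, and growth is compared with cultures given vehicle alone to give percent inhibition.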

[9] = NCI Yeast Anticancer Drug Screen. Data for the CLN2oe strain (AID 163);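 further: 0% = growth of vehicle-only control cultures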; conditions: S. cerevisiae CLN2oe strain, hits give high values
In short: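 Compounds are applied to yeast harbouring a defined cell-cycle control change; reduced growth compared with vehicle-treated controls gives the value.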

[10] = NCI Yeast Anticancer Drug Screen. Data for the cln2 rad14 strain (AID 165);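 further: 0% = growth equal to vehicle treated cultures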; conditions: S. cerevisiae cln2 rad14 strain, hits give high values
In short: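 Readout is yeast growth inhibition versus vehicle-treated controls, using a strain with cln2 and rad14 alterations exposed to compound.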

[11] = NCI Yeast Anticancer Drug Screen. Data for the bub3 strain (AID 167); conditions: S. cerevisiae bub3 mutant strain, hits give high values
In short: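 Growth of a checkpoint-deficient yeast mutant is measured after compound exposure. Values represent inhibition relative to vehicle.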

[12] = NCI Yeast Anticancer Drug Screen. Data for the wt2 strain (AID 169);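 further: 0% = growth of vehicle-treated yeast cultures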; conditions: S. cerevisiae wt2 strain growth inhibition, hits give high values
In short: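 Against vehicle-treated controls, the growth of yeast exposed to each compound was compared, and the inhibition was recorded.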

[13] = NCI Yeast Anticancer Drug Screen. Data for the mlh1 strain (AID 171);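 further: 0% = growth of vehicle-treated control cultures of the same strain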; conditions: S. cerevisiae mlh1 strain growth inhibition, hits give high values
In short: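 Measured: yeast growth. Reference: vehicle-treated controls. Organism: strain with a defined alteration affecting DNA damage repair or cell cycle control, treated with compound.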

[14] = NCI Yeast Anticancer Drug Screen. Data for the sgs1 strain (AID 173);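 further: 0% = growth of vehicle-only control cultures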; conditions: S. cerevisiae sgs1 mutant, hits give high values
In short: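 Each compound was added to cultures of the altered yeast strain. Growth was recorded, and inhibition was derived by comparison with vehicle controls.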

[15] = NCI Yeast Anticancer Drug Screen. Data for the mlh1 rad18 strain (AID 175); conditions: S. cerevisiae mlh1 rad18 strain growth inhibition, hits give high values
In short: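 Genetically defined yeast (DNA repair-deficient) exposed to compounds; growth inhibition determined relative to vehicle.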

[16] = NCI Yeast Anticancer Drug Screen. Data for the rad18 strain (AID 177); conditions: S. cerevisiae rad18 mutant growth inhibition, hits give high values
In short: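 Vehicle-treated cultures served as the baseline for scoring compound-induced growth inhibition in DNA-repair-mutant yeast.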

[17] = at 5.0 µM (retest, dose inferred, filed as 0.5)
[18] = at 50.0 µM (retest, dose inferred, filed as 5.0)

CC1=COC2=C(C)C(=O)C(=O)c3c(C)ccc1c32
growth inhibition ([1]; at 1.2 µM): 20%
growth inhibition ([1]; at 3.7 µM): 23%
growth inhibition ([1]; at 11.0 µM): 30%
growth inhibition ([1]; at 33.0 µM): 68%
growth inhibition ([1]; at 100.0 µM): 93% (active)
growth inhibition ([2]; at 1.2 µM): 30%
growth inhibition ([2]; at 3.7 µM): 38%
growth inhibition ([2]; at 11.0 µM): 45%
growth inhibition ([2]; at 33.0 µM): 77% (active)
growth inhibition ([2]; at 100.0 µM): 96% (active)
growth inhibition ([3]; at 1.2 µM): 2%
growth inhibition ([3]; at 3.7 µM): 7%
growth inhibition ([3]; at 11.0 µM): 19%
growth inhibition ([3]; at 33.0 µM): 42%
growth inhibition ([3]; at 100.0 µM): 60%
growth inhibition ([4]; at 1.2 µM): 41%
growth inhibition ([4]; at 3.7 µM): 28%
growth inhibition ([4]; at 11.0 µM): 37%
growth inhibition ([4]; at 33.0 µM): 89% (active)
growth inhibition ([4]; at 100.0 µM): 94% (active)
growth inhibition ([5]; at 1.2 µM): 34%
growth inhibition ([5]; at 3.7 µM): 39%
growth inhibition [5, 17]: 25%
growth inhibition ([5]; at 11.0 µM): 53%
growth inhibition ([5]; at 33.0 µM): 85% (active)
growth inhibition [5, 18]: 47%
growth inhibition ([5]; at 50.0 µM): 88.3% (active)
growth inhibition ([5]; at 100.0 µM): 93% (active)
growth inhibition ([6]; at 1.2 µM): 43%
growth inhibition ([6]; at 3.7 µM): 40%
growth inhibition [6, 17]: 36%
growth inhibition ([6]; at 11.0 µM): 48%
growth inhibition ([6]; at 33.0 µM): 80% (active)
growth inhibition [6, 18]: 59%
growth inhibition ([6]; at 50.0 µM): 89.2% (active)
growth inhibition ([6]; at 100.0 µM): 95% (active)
growth inhibition ([7]; at 1.2 µM): 10%
growth inhibition ([7]; at 3.7 µM): 17%
growth inhibition ([7]; at 11.0 µM): 20%
growth inhibition ([7]; at 33.0 µM): 79% (active)
growth inhibition ([7]; at 100.0 µM): 95% (active)
growth inhibition [8, 17]: 51%
growth inhibition [8, 18]: 67%
growth inhibition ([8]; at 50.0 µM): 77.5% (active)
growth inhibition ([9]; at 1.2 µM): 37%
growth inhibition ([9]; at 3.7 µM): 44%
growth inhibition ([9]; at 11.0 µM): 36%
growth inhibition ([9]; at 33.0 µM): 77% (active)
growth inhibition ([9]; at 100.0 µM): 95% (active)
growth inhibition [10, 17]: 16%
growth inhibition [10, 18]: 32%
growth inhibition ([10]; at 50.0 µM): 77.8% (active)
growth inhibition ([11]; at 1.2 µM): 67%
growth inhibition ([11]; at 3.7 µM): 70% (active)
growth inhibition [11, 17]: 77% (active)
growth inhibition ([11]; at 11.0 µM): 84% (active)
growth inhibition ([11]; at 33.0 µM): 91% (active)
growth inhibition [11, 18]: 82% (active)
growth inhibition ([11]; at 50.0 µM): 81% (active)
growth inhibition ([11]; at 100.0 µM): 93% (active)
growth inhibition ([12]; at 1.2 µM): -19%
growth inhibition ([12]; at 3.7 µM): -18%
growth inhibition ([12]; at 11.0 µM): -19%
growth inhibition ([12]; at 33.0 µM): 6%
growth inhibition ([12]; at 100.0 µM): 91% (active)
growth inhibition ([13]; at 1.2 µM): 25%
growth inhibition ([13]; at 3.7 µM): 27%
growth inhibition ([13]; at 11.0 µM): 47%
growth inhibition ([13]; at 33.0 µM): 82% (active)
growth inhibition ([13]; at 100.0 µM): 94% (active)
growth inhibition ([14]; at 1.2 µM): 23%
growth inhibition ([14]; at 3.7 µM): 29%
growth inhibition ([14]; at 11.0 µM): 35%
growth inhibition ([14]; at 33.0 µM): 80% (active)
growth inhibition ([14]; at 100.0 µM): 94% (active)
growth inhibition [15, 17]: 5%
growth inhibition [15, 18]: 71% (active)
growth inhibition ([15]; at 50.0 µM): 80% (active)
growth inhibition ([16]; at 1.2 µM): -3%
growth inhibition ([16]; at 3.7 µM): 18%
growth inhibition ([16]; at 11.0 µM): 30%
growth inhibition ([16]; at 33.0 µM): 79% (active)
growth inhibition ([16]; at 100.0 µM): 93% (active)
